The results in this text go back to ChEMBL document CHEMBL1157539, “Thousands of chemical starting points for antimalarial lead identification” (Nature, 2010).

Assay type in all cases: functional
Assay [1] deals with Plasmodium falciparum. The assay is described as follows: GSK_TCMDC: Inhibition of Plasmodium falciparum 3D7 in whole red blood cells, using parasite LDH activity as an index of growth. Test compounds present at 2uM.
Assay [2] deals with Plasmodium falciparum. Put plainly: GSK_TCMDC: Inhibition of Plasmodium falciparum Dd2 in whole red blood cells, using parasite LDH activity as an index of growth. Test compounds present at 2uM.
The test system of the next assay is HepG2. The assay is described as follows: GSK_TCMDC: Percent inhibition of human HepG2 cell line. Test compounds present at 10uM.

For the compound `CS(=O)(=O)c1ccc2nc(NC(=O)c3csnn3)sc2c1`, the Inhibition in the assay on Plasmodium falciparum [1] was 90%; in the assay on Plasmodium falciparum [2] it was 95%; in the assay with HepG2, 3%.
For `COc1cc2nc(SCCCC#N)n(C3CCCCCC3)c(=N)c2cc1OC`, in that order: 89%, 9% and 0%.
On the same counts, the results for `COc1ccc2ccc(F)c(CCN3CCC(NCc4cc5c(cn4)OCCO5)CC3)c2n1.Cl` are 96%, 36% and 15%.
For `Cc1nc(-c2cccc3c(NC(=O)Nc4ccc5nccc(N6CCN(C)CC6)c5c4)cccc23)no1.Cl`, in that order: 100%, 84% and 0%.
Regarding `O=C(NCCc1ccc(F)cc1)c1ccc(N2CCN(c3ccncc3)CC2)nc1.O=C(O)C(F)(F)F`, the Inhibition in the assay with Plasmodium falciparum [1] was found to be 88%; with Plasmodium falciparum [2], 3%; with HepG2, 1%.
For `Cc1ccc(CN2CCCN(Cc3cccc(NC(=O)c4cc5ccccc5s4)c3)CC2)cc1.O=C(O)C(F)(F)F`, in that order: 87%, 28% and 32%.
On the same counts, the results for `CN1CCC(NCc2ccc(-c3ccc(Cl)cc3)cc2)CC1` are 99%, 43% and 50%.
As to `CC(O)C(=O)O.COc1cc(Cc2cnc(N)nc2N)c2c(c1OC)OC(C)(C)C=C2`, the Inhibition in the assay with Plasmodium falciparum [1] worked out at 93%; in the assay on Plasmodium falciparum [2], 2%; with HepG2 it was 7%.
On the same counts, the results for `COc1ccc(C=NN=c2cc(C)[nH]c3ccc(C)cc23)c2ccccc12.Cl` are 94%, 55% and 28%.
On the same counts, the results for `CN1CCC(c2csc3ccc(NC(=O)Nc4ccc(-c5ccncc5)c5ccccc45)cc23)CC1` are 98%, 71% and 8%.
For `Cc1cccc(N2C(N)=NC(N)=NC2(C)C)c1C.Cl`, in that order: 90%, 0% and 0%.
`O=C(Nc1ccc2c(c1)CCCN2S(=O)(=O)c1cccs1)c1cc([N+](=O)[O-])ccc1Cl`: the figures for the Inhibition in the assay with Plasmodium falciparum [1], in the assay on Plasmodium falciparum [2] and with HepG2 were 93%, 95% and 29%, respectively.
In the case of `CCOc1ccccc1NC(=O)Nc1ccc2c(c1)CCN(C1CCC1)CC2.Cl`, the Inhibition with Plasmodium falciparum [1] amounted to 88%; with Plasmodium falciparum [2], 2%; in the assay on HepG2 it was 15%.
For `Cc1cccc2nc(-c3cccc(-c4cccc(NC(=O)c5csnn5)c4)c3)[nH]c12`, in that order: 98%, 49% and 10%.
`Cc1ccccc1C1CCN(C2CCC(NC(=O)c3cc4cc(C(C)C)ccc4[nH]3)CC2)CC1` (configuration not stated): the Inhibition is 99% in the assay with Plasmodium falciparum [1], 100% in the assay on Plasmodium falciparum [2] and 100% with HepG2.
As for `Cc1cc(N2CC=CCC2)nc(NC(=N)Nc2ccc(Cl)cc2)n1`, the Inhibition stood at 100% in the assay with Plasmodium falciparum [1], 78% in the assay with Plasmodium falciparum [2] and 0% in the assay on HepG2.
On the same counts, the results for `c1ccc(-c2csc(Nc3nc4cc5c(cc4s3)OCO5)n2)nc1` are 81%, 99% and 46%.
On the same counts, the results for `COc1ccc(-c2csc(N(CCCN(C)C)C(=O)c3cc4c(C)nn(-c5ccccc5)c4s3)n2)cc1.Cl` are 100%, 16% and 100%.
For `CN(C)Cc1ccc(-c2cccc(NC(=O)c3ccc(Cl)cc3)c2)cc1.O=C(O)C(F)(F)F`, in that order: 94%, 13% and 24%.
As to `Cc1cccc(CC(=N)NCCCCCCNC(=N)Cc2cccc(C)c2)c1.Cl`, the Inhibition in the assay with Plasmodium falciparum [1] turned out to be 97%; with Plasmodium falciparum [2], 97%; in the assay on HepG2, 12%.
In the case of `Clc1ccc(CNc2nc(NCCc3c[nH]cn3)nc(Nc3ccc4c(c3)OCO4)n2)cc1`, the figures for the Inhibition in the assay with Plasmodium falciparum [1], with Plasmodium falciparum [2] and in the assay on HepG2 were 84%, 6% and 8%, respectively.
For `CC[C@@]1(O)C(=O)OCc2c1cc1n(c2=O)Cc2c-1nc1cc3c(cc1c2CN1CCN(C)CC1)OCCO3.Cl`, in that order: 98%, 97% and 79%.
On the same counts, the results for `CCc1ccc(C(=O)NC(=O)c2ccccc2O)cc1` are 95%, 84% and 0%.
On the same counts, the results for `COc1ccc(C=CC(=O)NC(=O)c2ccccc2OC(=O)c2ccccc2)cc1OC` are 87%, 90% and 12%.
Take `Cc1cc2c(/C=C/C(=O)NC3CCC(CCN4CCc5ccc(C#N)cc5CC4)CC3)cccc2[nH]1.Cl` (configuration not stated): the Inhibition in the assay with Plasmodium falciparum [1] is given as 95%; in the assay with Plasmodium falciparum [2], 39%; with HepG2, 16%.
On the same counts, the results for `O=C(Nc1ccc(S(=O)(=O)N2CCOCC2)cc1)c1cc(-c2cc(Cl)ccc2O)n[nH]1` are 96%, 59% and 40%.
On the same counts, the results for `O=c1ccc(CNc2nc(NCCc3ccccc3)nc3cc(Cl)ccc23)c[nH]1` are 95%, 78% and 21%.
On the same counts, the results for `O=C(/C=C/c1ccc(Cl)c(Cl)c1)NCCCCCN1CC[C@H](NC(=O)/C=C/c2ccccc2)C1` are 93%, 1% and 10%.
In the case of `CCCC(CCC)n1ccc2c3c(N)nc(N)nc3ccc21.Cl`, the Inhibition in the assay on Plasmodium falciparum [1] is 98%; in the assay with Plasmodium falciparum [2] it was 97%; in the assay on HepG2, 66%.
For `CCOc1ccc(NC(=O)c2ccc(NCCCN3CC(C)CC(C)C3)c([N+](=O)[O-])c2)cc1` (configuration not stated), in that order: 100%, 60% and 3%.
On to `CN1CCCN(Cc2cccc(-c3ccc(NS(=O)(=O)c4cccc5cccnc45)cc3)c2)CC1.O=C(O)C(F)(F)F`, for which the figures for the Inhibition with Plasmodium falciparum [1], in the assay on Plasmodium falciparum [2] and with HepG2 were 100%, 87% and 44%, respectively.
On the same counts, the results for `CC1CN(c2cnn(Cc3ccc(NC(=O)Nc4ccc(F)cc4[N+](=O)[O-])cc3)c(=O)c2Cl)CC(C)N1.O=C(O)C(F)(F)F` (configuration not stated) are 89%, 10% and 4%.
On the same counts, the results for `Cc1ccc(NC(=O)N2CCCN(CCCCCNC(=O)/C=C/c3ccc(Cl)c(Cl)c3)CC2)cc1` are 99%, 2% and 12%.
On the same counts, the results for `COc1cc(C(=O)NC2CC(C)(C)NC(C)(C)C2)ccc1-c1cc2cc(Cl)c(Cl)cc2[nH]1.O=C(O)C(F)(F)F` are 99%, 31% and 41%.
On to `CN(CCCN(C)c1cc(NC(=O)c2ccc(F)cc2)ccn1)Cc1cccc(O)c1.O=C(O)C(F)(F)F`, for which the Inhibition came out at 90% in the assay with Plasmodium falciparum [1], 0% in the assay on Plasmodium falciparum [2] and 2% in the assay with HepG2.
On the same counts, the results for `Cc1ccc(C(=O)Nc2ccc(-c3nc4ccccc4[nH]3)cc2)cc1S(=O)(=O)N1CCOCC1` are 90%, 16% and 56%.
As for `Cc1cc(Cc2ccc(S(=O)(=O)c3cc4c(cc3O)CCN(C)CC4)cc2)ccc1Cl.Cl`, the Inhibition in the assay with Plasmodium falciparum [1] is given as 96%; in the assay with Plasmodium falciparum [2], 12%; with HepG2, 7%.
On the same counts, the results for `Cc1cc(NC2CCN(CC3CCCCC3)CC2)nc(Nc2ccccc2Cl)n1` are 100%, 31% and 28%.
On the same counts, the results for `Fc1ccc(CNc2ccc3ncc(-c4cccnc4)n3n2)cc1` are 87%, 7% and 7%.
In the case of `Cc1c2ccc(N(C)c3ccnc(Nc4ccc5c(c4)nc(NC(C)C)n5C)n3)cc2nn1C.Cl`, the Inhibition in the assay on Plasmodium falciparum [1] is 100%; in the assay on Plasmodium falciparum [2] it was 100%; with HepG2, 2%.
For `Cc1cccc2nc(-c3cccc(-c4ccc(NC(=O)C5CCN(C)CC5)cc4)c3)[nH]c12`, the values for the Inhibition in the assay on Plasmodium falciparum [1], in the assay on Plasmodium falciparum [2] and in the assay on HepG2 were 100%, 100% and 16%, respectively.
`Oc1ccccc1N1CCN(c2ccc(-c3nc4ccccc4[nH]3)cn2)CC1`: the results for the Inhibition in the assay with Plasmodium falciparum [1], in the assay with Plasmodium falciparum [2] and in the assay on HepG2 were 97%, 50% and 0%, respectively.
On the same counts, the results for `Br.N=C1N=C(N)NC2(CCCCC2)N1OCC1CCCCC1` are 96%, 49% and 70%.
For `Nc1ncc(OC2CCCCC2)c(N)n1`, in that order: 94%, 0% and 0%.
On the same counts, the results for `COc1ccc(CNCc2ccccc2)cc1-c1ccc(S(=O)(=O)NCCN2CCCC2)c(C)c1.O=C(O)C(F)(F)F` are 99%, 50% and 33%.
In the case of `CCCCCCc1cc2cc(-c3csc(C=Cc4ccccc4)n3)c(=O)oc2cc1O`, the values for the Inhibition in the assay with Plasmodium falciparum [1], in the assay on Plasmodium falciparum [2] and in the assay with HepG2 were 96%, 75% and 17%, respectively.
For `CCOc1ccc2c(=NN=Cc3ccc(OC)c(OC)c3)cc(C)[nH]c2c1`, in that order: 100%, 58% and 22%.
For `CN1C(C)(C)CC(NC(=O)c2ccc(-c3nc4cc(Cl)c(Cl)cc4[nH]3)cc2)CC1(C)C`, in that order: 98%, 97% and 8%.
On the same counts, the results for `O=C(O)C1CC(=O)N(c2ccc(Cl)cc2)C1` (configuration not stated) are 97%, 33% and 51%.
As to `OCCCCCCNc1ccnc2[nH]c3ccc(I)cc3c12`, the Inhibition was found to be 100% in the assay with Plasmodium falciparum [1], 61% with Plasmodium falciparum [2] and 27% in the assay with HepG2.
On the same counts, the results for `CCOc1ccc(-c2nonc2NC(=O)c2ccc(OC)cc2)cc1OCC` are 98%, 77% and 0%.
For `Cn1nccc1C(=O)NCCNCc1cccc(-c2ccc(-c3nc4cc(C(F)(F)F)ccc4[nH]3)s2)c1.O=C(O)C(F)(F)F`, in that order: 100%, 99% and 36%.
On the same counts, the results for `CN1CCN(CCCN(Cc2cccc(-c3cccc(CNCc4ccc5c(c4)OCO5)c3)c2)C(=O)CCC2CCCC2)CC1.O=C(O)C(F)(F)F` are 98%, 80% and 85%.
`O=C(O)C(F)(F)F.Oc1ccc2[nH]c(-c3cccc(F)c3)nc2c1CNCc1ccccc1`: the Inhibition with Plasmodium falciparum [1] is 92%; in the assay on Plasmodium falciparum [2], 55%; in the assay on HepG2 it was 29%.
For `CCCCn1c(C(C)Oc2ccc(Cl)cc2Cl)nc2cc(S(N)(=O)=O)ccc21` (configuration not stated), the Inhibition in the assay on Plasmodium falciparum [1] was determined as 94%; with Plasmodium falciparum [2], 45%; in the assay with HepG2, 24%.
For `CC1(C)N=C(NC(=O)c2ccc([N+](=O)[O-])cc2)N=C(N)N1OCc1ccc2ccccc2c1`, in that order: 95%, 78% and 64%.
On the same counts, the results for `Cc1nc2ccccc2c(O)c1-c1ccc(Cl)cc1` are 93%, 91% and 0%.
For `COCCN1CCN(Cc2ccc(-c3ccc(-c4nc5cc(F)ccc5[nH]4)cc3)cc2)CC1.O=C(O)C(F)(F)F`, in that order: 100%, 99% and 25%.
As for `NC(=O)c1ccc(NCC(=O)Nc2cccc(-c3cccc(-c4nc5ccccc5[nH]4)c3)c2)cc1`, the Inhibition in the assay on Plasmodium falciparum [1] is on record as 99%; with Plasmodium falciparum [2], 30%; in the assay on HepG2, 9%.
For `Cc1ccc2c(c1)c(C1CCN(C(=O)c3ccc([N+](=O)[O-])o3)CC1)cn2C`, in that order: 97%, 76% and 0%.
For `Cc1cc(NCCc2ccccc2)nc(NC(=N)Nc2cccc([N+](=O)[O-])c2)n1`, in that order: 100%, 100% and 21%.
In the case of `COc1ccccc1-c1sccc1C(=O)NC1(c2cc(Cl)cc(Cl)c2)CCCC1`, the Inhibition is 88% in the assay with Plasmodium falciparum [1], 95% in the assay with Plasmodium falciparum [2] and 0% with HepG2.
`CO/C(=C\C=C\c1cc2cc(Cl)c(Cl)cc2[nH]1)C(=O)NCCCN1CCN(c2ccncc2)CC1`: the results for the Inhibition in the assay on Plasmodium falciparum [1], with Plasmodium falciparum [2] and with HepG2 were 98%, 96% and 12%, respectively.
For `Cl.Oc1ccc(Cc2ccccc2)cc1CNC1CCCCC1`, the Inhibition in the assay with Plasmodium falciparum [1] is reported as 96%; in the assay with Plasmodium falciparum [2], 98%; in the assay on HepG2, 30%.

The term Inhibition denotes how much of the control response was suppressed. Low values mean a weak effect, high ones a strong effect.
